# BoNT A protease – inhibitors of Botulinum neurotoxin A light chain protease | multiplex microsphere protease substrate cleavage, flow cytometry | inhibition, % at 10 µM | 360,000 compounds, 0.17% hits; note: plate controls were buffer without enzyme for full effect and enzyme alone for no effect
# PriA SSB inh – blocks PriA binding to SSB C-terminal tail | AlphaScreen SSBct-PriA binding, biotinylated peptide | inhibition, % at 33 µM | 430,000 compounds, 0.6% hits; in the data active = inhibition mostly above about 37%, no sharp cut-off; inactive = mostly below about 20%;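 note: plate controls were negative control peptide for no effect and reference peptide for full effect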
# Anthrax LF inh2 – anthrax lethal factor protease inhibition. multiplex microsphere protease cleavage assay, LF. inhibition, % at 10 µM. 360,000 compounds, 0.12% hits; note: plate controls were buffer without enzyme for full effect and enzyme alone for no effect
# Target sequence (P15917 whole entry, looked up): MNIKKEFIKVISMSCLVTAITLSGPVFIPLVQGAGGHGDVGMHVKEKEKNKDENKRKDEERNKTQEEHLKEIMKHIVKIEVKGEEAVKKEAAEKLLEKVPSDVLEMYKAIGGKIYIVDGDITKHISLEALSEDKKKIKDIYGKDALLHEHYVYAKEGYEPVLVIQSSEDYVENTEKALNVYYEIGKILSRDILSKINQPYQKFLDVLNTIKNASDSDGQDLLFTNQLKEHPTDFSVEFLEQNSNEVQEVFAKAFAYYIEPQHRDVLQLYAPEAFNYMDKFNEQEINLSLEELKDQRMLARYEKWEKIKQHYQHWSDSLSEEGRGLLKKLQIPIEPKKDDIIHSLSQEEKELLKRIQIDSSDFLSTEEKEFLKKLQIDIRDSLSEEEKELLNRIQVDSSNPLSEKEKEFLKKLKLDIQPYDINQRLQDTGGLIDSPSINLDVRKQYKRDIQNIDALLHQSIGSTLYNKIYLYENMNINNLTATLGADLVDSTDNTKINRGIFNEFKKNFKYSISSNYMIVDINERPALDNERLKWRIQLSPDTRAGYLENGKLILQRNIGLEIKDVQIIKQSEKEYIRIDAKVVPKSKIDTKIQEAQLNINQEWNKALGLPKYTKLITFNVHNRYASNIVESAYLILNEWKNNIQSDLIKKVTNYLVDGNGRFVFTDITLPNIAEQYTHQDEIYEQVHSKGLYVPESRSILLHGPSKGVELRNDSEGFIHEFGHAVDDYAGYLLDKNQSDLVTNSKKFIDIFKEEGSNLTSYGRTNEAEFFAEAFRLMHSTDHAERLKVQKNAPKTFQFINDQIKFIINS
# Autofluor counter – flagged as autofluorescent in microsphere protease counterscreen; compound autofluorescence counterscreen, microsphere flow cytometry; active compounds read high; fluorescence intensity (test concentration not listed); 360,000 compounds, 3.1% hits; in the data active = fluorescence intensity above about 16000; inconclusive = no clear call, values can overlap the other calls
# BoNT-F LC inh – blocks Botulinum neurotoxin F light chain protease | 360,000 compounds, 0.22% hits | inhibition, % at 10 µM | Multiplex microsphere protease cleavage assay, flow cytometry; in the data active = inhibition above about 35%, passing the limit was not always enough; inconclusive = no clear call, values can overlap the other calls; note: plate controls were buffer without enzyme for full effect and enzyme alone for no effect
# Active calls of the source: *; u = inconclusive; x = not tested or not shown. Compounds with a hit are over-represented: about 3.1% of the library has one in this group of screens. Cut-off read from the data, not from the text of the source, unless noted: active = inhibition above about 30%; inconclusive = no clear call, values can overlap the other calls; inactive = below that.
SMILES,BoNT A protease,PriA SSB inh,Anthrax LF inh2,Autofluor counter,BoNT-F LC inh
O=C(Cn1c(C(F)(F)F)nc2ccccc21)c1ccc(Cl)cc1,3,-27,3,18546*,2
O=C(COC(=O)c1cccc(O)c1)Nc1nnc(-c2ccccc2)o1,-1,43*,-3,5167,-1
CC(C)c1ccc(Cn2nnc3ccccc32)cc1,x,-13,x,x,x
CN1CCN(S(=O)(=O)c2cccc(F)c2)CC1,x,9,x,x,x
CCN1CCN(C(=O)c2ccccc2N(Cc2ccccc2)S(=O)(=O)c2ccc(C)cc2)CC1,u,1,-3,21954*,1
O=C1CC(N2CCC(c3nc4ccccc4s3)CC2)C(=O)N1Cc1ccccc1 (stereo not given),-1,-1,-5,23583*,-2
c1ccn(-c2ncnc3sc4c(c23)CCCC4)c1,0,-4,-2,4521,-6
O=C(CS(=O)(=O)c1ccc(F)cc1)Nc1nc(-c2cccc([N+](=O)[O-])c2)cs1,x,-19,x,x,x
CCCCN1C(=O)NC(NS(=O)(=O)c2ccc(N)cc2)(C(F)(F)F)C1=O (stereo not given),2,3,-6,19835*,2
COC(=O)c1ccccc1NC(=O)CN(C)Cc1ccccc1,0,-48,-2,1920,-2
COc1ccc(-c2noc(CCC(N)=O)n2)cc1OC,u,-8,-4,22164*,-8
CCOc1ccc(C(=O)N2CCC(C(=O)c3ccc4c(c3)OCCO4)CC2)cc1,1,-6,1,17361*,0
COc1ccc(CCNC(=O)c2ccc(N3CCCC3=O)cc2)cc1OC,-4,-1,0,21331*,-6
CS(=O)(=O)N(CC(=O)Nc1ccc(Br)cc1)C1CCCCC1,u,10,-26,4182,u
CCOC(=O)N1CCN(C(=O)CSc2nc(-c3ccc([N+](=O)[O-])cc3)nc3c2c(=O)n(C)c(=O)n3C)CC1,x,-7,x,x,x
CCc1cccc(OCC(O)Cn2c(N=Nc3c(O)[nH]c(=O)[nH]c3=O)nc3c2c(=O)[nH]c(=O)n3C)c1 (stereo not given),x,-2,x,x,x
COc1ccc(S(=O)(=O)NCCc2ccc(S(N)(=O)=O)cc2)cc1[N+](=O)[O-],x,-5,x,x,x
COc1ccc(NC(=O)Cn2nc3ccc(SCc4ccc(Cl)cc4)nn3c2=O)cc1Cl,x,-16,x,x,x
O=C(c1ccco1)N1CCN(c2ccc3cccc(OCc4ccc(C(F)(F)F)cc4)c3n2)CC1,x,3,x,x,x
COc1ccc(/C(C)=C2/SC(=S)N(CCC(=O)O)C2=O)cc1,u,4,1,19144*,2
CCC(Sc1ccc2nnc(-c3ccc(F)cc3)n2n1)C(=O)O (stereo not given),0,-4,-6,8003,-2
O=C(Nc1nc2c(F)cccc2s1)c1ccc(-c2ccccc2)cc1,x,-5,x,x,x
Cc1noc(C)c1CSc1ccc2ccccc2n1,-2,-15,-1,20444*,-2
O=C(NCCC1=CCCCC1)C(=O)NCC1CCN(Cc2ccccc2)CC1,x,-7,x,x,x
Clc1ccc(CNCCC2=CCCCC2)cc1,u,-12,-2,17461*,-16
SMILES,BoNT A protease,PriA SSB inh,Anthrax LF inh2,Autofluor counter,BoNT-F LC inh
O=c1nc(SCc2ccccc2Cl)c2c(n1Cc1ccco1)CCC2,x,-4,x,x,x
Cc1noc(C2(NC(=O)COc3ccc(Cl)cc3)CCCCC2)n1,x,-6,x,x,x
COc1ccc2nc(-n3nc(C)cc3NC(=O)c3ccc(C#N)cc3)sc2c1,x,-6,x,x,x
COc1ccc(CCN2CC3=C(C2=O)C(c2ccccc2)NC(=O)N3C)cc1OC (stereo not given),-2,-1,-3,7179,-7
Nc1ccnc(-c2ccccn2)n1,x,151*,x,x,x
CN(C)C(CNS(=O)(=O)CCc1ccccc1)c1ccco1 (stereo not given),x,-1,x,x,x
CC(=O)c1ccc(C(=O)N(CCn2cccn2)c2nc3c(C)cc(C)cc3s2)cc1,x,-5,x,x,x
Brc1ccc(OCc2ccccc2)c(CNCc2ccncc2)c1,-3,-5,-9,16749*,-15
Cn1c(=O)c(Oc2cc(Cl)cc(Cl)c2)nc2ccccc21,0,-10,-4,11368,-1
CS(=O)(=O)c1ccc(NC(=O)C2CSCCC(=O)N2)cc1 (stereo not given),x,0,x,x,x
CCN1/C(=C2\SC(=S)N(Cc3ccccc3)C2=O)Sc2ccccc21,4,0,1,2672,6
O=C(/C=C/c1cccc([N+](=O)[O-])c1)c1cccnc1,x,-17,x,x,x
O=C(CSc1nnc(-c2ccccn2)n1-c1ccc(Cl)cc1)Nc1ccc2c(c1)OCO2,2,-4,0,22588*,2
COC(=O)C1=CN(Cc2ccc(OC)cc2)C=C(C(=O)OC)C1c1cc(OC)c(OC)c(OC)c1,-2,-26,-2,3899,41*
CC(C)(C)c1cc(C(=O)NCc2ccco2)ccn1,-2,0,-1,24501*,-5
COCc1nc2ccccc2n1Cc1cccc(C)c1,-2,-11,-1,16897*,-5
CCOC(=O)c1cnn(-c2ccccc2)c1NC(=O)c1ccc(C)cc1,-1,-14,-2,23981*,-6
O=C(CCCN1C(=O)c2cccc3cccc(c23)C1=O)N1CCC(CN2C(=O)c3cccc4cccc(c34)C2=O)CC1,x,-8,x,x,x
Cc1cc(OC2CCCCC2)nc(-c2ccccc2O)n1,u,-29,-4,22117*,-4
Cc1nnc(NC(=O)CCSc2ccccc2)s1,0,-19,1,16606*,-1
O=S(=O)(c1ccc(Cl)s1)N1CCC(Cc2ccccc2)CC1,-3,-22,0,23306*,-5
CN(C)c1ccc(CCNC(=O)c2c(F)cccc2F)cc1,x,-3,x,x,x
CCCCCC(Oc1ccc(C(C)(C)CC)cc1)C(=O)Nc1cccc(C(=O)NC2=NN(c3ccccc3)C(=O)C2)c1 (stereo not given),x,3,x,x,x
O=C(NCCc1c[nH]c2ccccc12)c1ccc(-n2cncn2)nn1,x,-5,x,x,x
N#CCCN(CCC#N)C(=O)COc1ccc(Cl)cc1Cl,3,-13,-7,18547*,1
SMILES,BoNT A protease,PriA SSB inh,Anthrax LF inh2,Autofluor counter,BoNT-F LC inh
NC(=O)c1c(-c2ccccc2)oc2ccc(O)cc12,0,-6,-1,22271*,4
Cc1ccc(CN(C)C(=O)c2ccc(S(=O)(=O)N(C)c3ccccc3)cc2)o1,0,-6,1,6153,5
O=C(N/N=C/c1ccc(O)cc1O)c1ccc(NC(=O)C2CCCCC2)cc1,2,x,36*,4739,4
CC(C)(C)c1ccc(-c2n[nH]c(=S)n2C2CCCCC2)cc1,x,15,x,x,x
Cc1cc2cc(CNC(=S)Nc3ccc(OC(F)(F)F)cc3)ccc2n1C,60*,62*,-82,1752,-106
COC(=O)c1c(NC(=O)CC2SCC(C(=O)OC)NC2=O)sc2c1CCCC2 (stereo not given),-3,2,-1,24791*,-5
Cc1ccccc1C(=O)Oc1ccc(Br)cc1C(=S)N1CCCC1,u,7,-2,22492*,-2
O=C(NC1(C(F)(F)F)C(=O)Nc2c1c(=O)[nH]c(=O)n2Cc1ccccc1)c1ccco1 (stereo not given),-1,-14,-2,22776*,1
CC(Cc1ccoc1)NC(=O)c1ccccc1C(F)(F)F (stereo not given),x,-12,x,x,x
O=c1c2ccccc2nnn1CCN1CCOCC1,-1,1,-1,2029,0
Cc1cc2ncc3c(n2n1)CCN(C(=O)Nc1ccccc1F)C3,x,0,x,x,x
O=C(Cc1ccccc1)N/N=C/c1cc(Br)c(Br)o1,u,x,2,16918*,-4

# Screens: PubChem BioAssay, several laboratories
